Measurements as given in PubChem BioAssay (NCATS).
Records with an inconclusive call do not appear. Activity calls are given as the source filed them. Unless noted, calls follow the shape of the dose curve; as a rule, active = well fitted curve in the direction sought with a large enough effect; inconclusive = small, poorly fitted or top-dose-only effect, or another doubt; inactive = no such curve, though single readings can be large; an effect the other way counts as inactive or inconclusive.

How the values were obtained:
[1] = target: ATP-dependent 6-phosphofructokinase (Trypanosoma brucei brucei) (UniProt O15648); test: qHTS Assay to Find Inhibitors of T. brucei phosphofructokinase: hit validation (AID 492961);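 also: luminescence reports ADP formed as PFK phosphorylates fructose-6-phosphate with ATP; % is scaled to controls: 0 for no effect and ±100 for the full control effect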
ATP-dependent 6-phosphofructokinase (Trypanosoma brucei brucei), sequence (O15648 whole entry, looked up): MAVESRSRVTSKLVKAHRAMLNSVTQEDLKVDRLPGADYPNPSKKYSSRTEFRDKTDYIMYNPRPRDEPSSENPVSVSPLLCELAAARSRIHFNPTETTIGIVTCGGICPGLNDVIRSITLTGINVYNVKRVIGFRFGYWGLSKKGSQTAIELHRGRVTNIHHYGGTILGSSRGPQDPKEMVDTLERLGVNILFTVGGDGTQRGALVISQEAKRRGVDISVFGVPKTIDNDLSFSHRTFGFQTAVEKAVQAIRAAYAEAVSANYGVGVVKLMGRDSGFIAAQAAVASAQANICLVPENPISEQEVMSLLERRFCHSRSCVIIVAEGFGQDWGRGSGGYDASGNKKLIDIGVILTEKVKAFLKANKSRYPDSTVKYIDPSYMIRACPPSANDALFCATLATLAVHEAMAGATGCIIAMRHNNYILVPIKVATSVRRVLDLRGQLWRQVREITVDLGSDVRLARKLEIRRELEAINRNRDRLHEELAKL
In short: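 Measures ADP output of PFK (1.25 nM) at 0.1 mM ATP, 0.5 mM F6P, pH 8.0 TEA buffer with 5 mM MgCl2. No-enzyme wells define full inhibition; uninhibited enzyme wells define zero.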

[2] = target: Ubiquitin carboxyl-terminal hydrolase 1 (Homo sapiens) (UniProt O94782); test: Inhibitors of USP1/UAF1: Pilot qHTS (AID 504865);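 also: rhodamine fluorescence freed from ubiquitin-rhodamine substrate followed over time; top concentration of the series differs between compounds; % is scaled to controls: 0 for no effect and ±100 for the full control effect; nearly all actives have a fitted effect of over 35% in size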
Ubiquitin carboxyl-terminal hydrolase 1 (Homo sapiens), sequence (O94782 whole entry, looked up): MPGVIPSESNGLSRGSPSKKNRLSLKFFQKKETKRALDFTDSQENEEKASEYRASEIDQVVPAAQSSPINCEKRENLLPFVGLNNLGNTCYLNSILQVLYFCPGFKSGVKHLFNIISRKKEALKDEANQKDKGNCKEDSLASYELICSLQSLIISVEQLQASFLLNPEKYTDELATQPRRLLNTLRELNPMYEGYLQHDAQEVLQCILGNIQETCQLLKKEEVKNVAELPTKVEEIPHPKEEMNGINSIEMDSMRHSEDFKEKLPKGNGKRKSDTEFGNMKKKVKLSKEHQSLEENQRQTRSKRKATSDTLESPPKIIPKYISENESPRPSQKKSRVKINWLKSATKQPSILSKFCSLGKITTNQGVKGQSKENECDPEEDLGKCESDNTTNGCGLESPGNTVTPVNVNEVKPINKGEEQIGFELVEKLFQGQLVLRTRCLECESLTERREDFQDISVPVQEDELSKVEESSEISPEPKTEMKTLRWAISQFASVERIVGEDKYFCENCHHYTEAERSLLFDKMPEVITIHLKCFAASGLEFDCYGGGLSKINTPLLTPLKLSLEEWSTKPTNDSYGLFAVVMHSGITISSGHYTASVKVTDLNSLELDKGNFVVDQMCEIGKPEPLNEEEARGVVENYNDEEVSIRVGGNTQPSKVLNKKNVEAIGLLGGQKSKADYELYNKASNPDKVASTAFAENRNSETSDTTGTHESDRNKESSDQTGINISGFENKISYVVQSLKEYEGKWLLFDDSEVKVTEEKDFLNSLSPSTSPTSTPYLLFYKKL
In short: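 USP1/UAF1 complex at 1 nM preincubated 15 min at room temperature with compound, then Ub-Rho substrate added at 150 nM final. Fluorescence (480/540 nm) read kinetically in 50 mM HEPES pH 7.8, 0.5 mM EDTA, 1 mM TCEP, 0.1 mg/ml BSA, 0.01% Tween-20.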

[3] = target: Luciferin 4-monooxygenase (Photinus pyralis) (UniProt P08659); test: Biochemical firefly luciferase enzyme assay for NPC (AID 624030);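 also: purified P. pyralis luciferase at 10 nM with luciferin and ATP substrate; 0% = DMSO and -100% = full luciferase inhibition by PTC124 control; nearly all actives have a fitted effect of over 70% in size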
Luciferin 4-monooxygenase (Photinus pyralis), sequence (P08659 whole entry, looked up): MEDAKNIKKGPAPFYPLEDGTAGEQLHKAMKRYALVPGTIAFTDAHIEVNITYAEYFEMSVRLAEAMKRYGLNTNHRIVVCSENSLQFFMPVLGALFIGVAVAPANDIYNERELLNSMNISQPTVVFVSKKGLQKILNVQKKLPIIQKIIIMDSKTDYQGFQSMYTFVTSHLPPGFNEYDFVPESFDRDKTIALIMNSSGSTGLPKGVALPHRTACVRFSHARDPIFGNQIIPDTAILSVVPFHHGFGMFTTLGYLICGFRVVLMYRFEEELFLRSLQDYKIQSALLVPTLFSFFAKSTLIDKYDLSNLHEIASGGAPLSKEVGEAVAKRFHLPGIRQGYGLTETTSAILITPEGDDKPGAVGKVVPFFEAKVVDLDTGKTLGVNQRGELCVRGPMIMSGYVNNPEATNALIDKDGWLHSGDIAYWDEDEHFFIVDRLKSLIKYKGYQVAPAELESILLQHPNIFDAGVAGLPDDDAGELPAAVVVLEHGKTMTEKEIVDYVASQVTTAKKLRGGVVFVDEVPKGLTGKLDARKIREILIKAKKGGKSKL
In short: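 Direct inhibition of firefly luciferase enzyme (10 nM final, 50 mM Tris Acetate) assessed by luminescence within 5 minutes. Percent activity scaled between DMSO and PTC124 positive control, with concentration-effect curves classified by fit quality and response.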

[4] = S16 Schwann cell viability assay (CellTiter-Glo assay) (AID 624031); also: potency is read from the fitted curve at half-maximal effect; nearly all actives have a fitted effect of over 70% in size
In short: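 This viability control uses native rat S16 Schwann cells grown in DMEM plus 10% FBS. After a 24 h compound treatment at 37 °C, CellTiter-Glo luminescence reports ATP content, scaled against DMSO-treated and cell-free wells.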

[5] = S16 Schwann cell PMP22 intronic element firefly luciferase assay (AID 624032); also: potency is read from the fitted curve at half-maximal effect; nearly all actives have a fitted effect of over 30% in size
In short: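 Luciferase reporter of PMP22 intronic-element expression in stably transfected S16 rat Schwann cells, read by ONE-Glo luminescence after 24 h compound exposure at 37 C. Activity scaled between DMSO (0%) and positive-control PTC124; concentration-effect curves quality-classified.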

[6] = S16 Schwann cell PMP22 intronic element beta-lactamase assay (AID 624044; calls by dose curve; also: potency is read from the fitted curve at half-maximal effect; nearly all actives have a fitted effect of over 15% in size); conditions: S16 rat Schwann cells, PMP22 element beta-lactamase FRET, 24 h; ratio activity, negative = inhibition: at 38.3 µM (top of the series) unless noted
In short: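 Rat S16 Schwann cells with beta-Lac driven by a PMP22 intronic element, compound-treated 24 h at 37 °C. LiveBLAzer FRET B/G read: 460 nm normalized to potassium clavulanate vs DMSO; 535 nm FRET as viability; concentration-effect curves classified.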

[7] = Primary qHTS for Huh7 cytotoxicity: counterscreen for inhibitors of MERS-S pseudotyped particle cell entry (AID 1479147; calls by dose curve; also: % is scaled to controls: 0 for no effect and ±100 for the full control effect); conditions: outcome: dose series up to 57.1 µM unless noted
[8] = Primary qHTS for inhibitors of MERS-S pseudo-typed particle cell entry (AID 1479149; calls by dose curve; also: % is scaled to controls: 0 for no effect and ±100 for the full control effect; nearly all actives have a fitted effect of over 60% in size); conditions: outcome: dose series up to 57.1 µM unless noted
[9] = Primary qHTS for Vero E6 cytotoxicity: counterscreen for inhibitors of SARS-S pseudo-typed particle cell entry (AID 1479150; calls by dose curve); conditions: outcome: dose series up to 57.1 µM unless noted
[10] = Cytotoxicity counterscreen for inhibitors of SARS-CoV-2 cell entry (AID 1645845; calls by dose curve; also: nearly all actives have a fitted effect of over 50% in size); conditions: outcome: dose series up to 57.1 µM unless noted
In short: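 48 h compound treatment (after 1 h preincubation), HEK293-ACE2 cells, 37 C/5% CO2; ATP luminescence endpoint; normalized to cell wells and media blanks.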

[11] = Primary qHTS to identify inhibitors of SARS-CoV-2 cell entry (AID 1645846; calls by dose curve; also: nearly all actives have a fitted effect of over 45% in size); conditions: SARS-CoV-2 pseudovirus cell entry assay, luminescence; activity change, negative = inhibition: at 57.1 µM (top of the series) unless noted
In short: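 HEK293 cells stably expressing human ACE2, pre-treated 1 h with compound, then infected with MLV particles pseudotyped with Wuhan-Hu-1 spike (C-terminal 19-aa truncation). Luciferase luminescence after 48 h at 37 °C, normalised to spike PP and bald PP.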

[12] = target: Glutathione peroxidase 1 (Homo sapiens) (UniProt P07203); test: Primary qHTS Assay for Inhibitors of Recombinant Selenoprotein Glutathione Peroxidase 1 (GPX1) (AID 1845191); also: % is scaled to controls: 0 for no effect and ±100 for the full control effect; nearly all actives have a fitted effect of over 65% in size
Glutathione peroxidase 1 (Homo sapiens), sequence (P07203 whole entry, looked up): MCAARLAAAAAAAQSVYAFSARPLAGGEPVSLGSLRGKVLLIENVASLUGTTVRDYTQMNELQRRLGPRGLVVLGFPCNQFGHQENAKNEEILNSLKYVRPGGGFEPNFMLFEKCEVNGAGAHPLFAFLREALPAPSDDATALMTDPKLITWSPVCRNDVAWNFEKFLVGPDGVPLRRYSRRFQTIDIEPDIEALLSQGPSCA
In short: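 10 nM GPX1 + cpd, 30 min RT; start w/ 1 mM GSH, 0.5 mM cumene hydroperoxide, 0.5 mM NADPH, 100 nM GR, 0.01% BSA; buffer 50 mM Tris-HCl pH 7.5, 2 mM EDTA, 150 mM NaCl; Fl 340/450, 0 & 15 min.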

[13] = target: Phospholipid hydroperoxide glutathione peroxidase GPX4 (Homo sapiens) (UniProt P36969); test: Primary qHTS Assay for Inhibitors of Recombinant Selenoprotein Glutathione Peroxidase 4 (GPX4) (AID 1845192); also: % is scaled to controls: 0 for no effect and ±100 for the full control effect; nearly all actives have a fitted effect of over 65% in size
Phospholipid hydroperoxide glutathione peroxidase GPX4 (Homo sapiens), sequence (P36969 whole entry, looked up): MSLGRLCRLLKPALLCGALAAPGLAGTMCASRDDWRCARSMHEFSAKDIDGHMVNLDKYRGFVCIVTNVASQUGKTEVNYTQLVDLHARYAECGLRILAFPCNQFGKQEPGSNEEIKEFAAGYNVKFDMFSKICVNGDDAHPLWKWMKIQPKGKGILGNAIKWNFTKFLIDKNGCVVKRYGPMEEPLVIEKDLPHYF
In short: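 NADPH consumption, followed by fluorescence at 340/450 nm between 0 and 15 min, reports GPX4 activity via coupled glutathione reductase (100 nM). Enzyme 200 nM was pre-exposed to compound 30 min; 0.5 mM cumene hydroperoxide and 1 mM GSH served as substrates.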

[14] = qHTS profiling for inhibitors of Plasmodium falciparum proliferation (AID 504749); also: potency is read from the fitted curve at half-maximal effect; nearly all actives have a fitted effect of over 60% in size; conditions: P. falciparum in erythrocytes, SYBR Green DNA, 72 h
In short: (§1)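 Three-day growth assay of blood-stage parasites in erythrocytes (0.3% parasitemia, 2.5% hematocrit) at 37 C, 5% CO2, quantified by SYBR Green DNA staining after overnight detergent lysis.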

3D7 = test: as above; conditions: P. falciparum in erythrocytes, SYBR Green DNA, 72 h; series mostly up to 28.7 µM
In short: as §1

7G8 = test: as above; conditions: P. falciparum in erythrocytes, SYBR Green DNA, 72 h; series mostly up to 12.8 µM
In short: as §1

AA1029 = test: as above; conditions: P. falciparum in erythrocytes, SYBR Green DNA, 72 h; series mostly up to 28.7 µM
In short: as §1

AS120 = test: as above; conditions: P. falciparum in erythrocytes, SYBR Green DNA, 72 h; series mostly up to 28.7 µM
In short: as §1

ATS189 = test: as above; conditions: P. falciparum in erythrocytes, SYBR Green DNA, 72 h; series mostly up to 28.7 µM
In short: as §1

ATS95 = test: as above; conditions: P. falciparum in erythrocytes, SYBR Green DNA, 72 h; series mostly up to 28.7 µM
In short: as §1

C2A = test: as above; conditions: P. falciparum in erythrocytes, SYBR Green DNA, 72 h; series mostly up to 28.7 µM
In short: as §1

CP185 = test: as above; conditions: P. falciparum in erythrocytes, SYBR Green DNA, 72 h; series mostly up to 28.7 µM
In short: as §1

CP191 = test: as above; conditions: P. falciparum in erythrocytes, SYBR Green DNA, 72 h; series mostly up to 28.7 µM
In short: as §1

CP192 = test: as above; conditions: P. falciparum in erythrocytes, SYBR Green DNA, 72 h; series mostly up to 28.7 µM
In short: as §1

CP194 = test: as above; conditions: P. falciparum in erythrocytes, SYBR Green DNA, 72 h; series mostly up to 28.7 µM
In short: as §1

CP201 = test: as above; conditions: P. falciparum in erythrocytes, SYBR Green DNA, 72 h; series mostly up to 28.7 µM
In short: as §1

CP203 = test: as above; conditions: P. falciparum in erythrocytes, SYBR Green DNA, 72 h; series mostly up to 28.7 µM
In short: as §1

CP211 = test: as above; conditions: P. falciparum in erythrocytes, SYBR Green DNA, 72 h; series mostly up to 28.7 µM
In short: as §1

CP215 = test: as above; conditions: P. falciparum in erythrocytes, SYBR Green DNA, 72 h; series mostly up to 28.7 µM
In short: as §1

CP217 = test: as above; conditions: P. falciparum in erythrocytes, SYBR Green DNA, 72 h; series mostly up to 28.7 µM
In short: as §1

CP237 = test: as above; conditions: P. falciparum in erythrocytes, SYBR Green DNA, 72 h; series mostly up to 28.7 µM
In short: as §1

CP238 = test: as above; conditions: P. falciparum in erythrocytes, SYBR Green DNA, 72 h; series mostly up to 28.7 µM
In short: as §1

CP247 = test: as above; conditions: P. falciparum in erythrocytes, SYBR Green DNA, 72 h; series mostly up to 28.7 µM
In short: as §1

CP250 = test: as above; conditions: P. falciparum in erythrocytes, SYBR Green DNA, 72 h; series mostly up to 12.8 µM
In short: as §1

CO[C@@H](COC(N)=O)C1=C(N2CC2)C(=O)C(C)=C(N2CC2)C1=O
Potency [1]: inactive
Potency [2]: inactive
Potency [3]: inactive
Potency [4]: 32200 nM (active)
Potency [5]: 36100 nM (active)
Potency [6]: 354 nM (active)
Potency [7]: inactive
Potency [8]: inactive
Potency [9]: inactive
Potency [10]: inactive
activity change, negative = inhibition [11]: -18.1%
Potency [12]: inactive
Potency [13]: inactive
Potency ([14]; parasite line A): 891 nM (active)
Potency ([14]; parasite line B): 1410 nM (active)
Potency (3D7): 1260 nM (active)
Potency (7G8): 1260 nM (active)
Potency (AA1029): 1410 nM (active)
Potency (AS120): 891 nM (active)
Potency (ATS189): 2820 nM (active)
Potency (ATS95): 1410 nM (active)
Potency (C2A): 794 nM (active)
Potency (CP185): 794 nM (active)
Potency (CP191): 708 nM (active)
Potency (CP192): 1690 nM (active)
Potency (CP194): 1690 nM (active)
Potency (CP201): 3380 nM (active)
Potency (CP203): 1510 nM (active)
Potency (CP211): 675 nM (active)
Potency (CP215): 1900 nM (active)
Potency (CP217): 3160 nM (active)
Potency (CP237): 1260 nM (active)
Potency (CP238): 1410 nM (active)
Potency (CP247): 708 nM (active)
Potency (CP250): 1410 nM (active)
